Data published in PubChem BioAssay (NCI).
The panel holds about 83,000 compounds, 20% with a hit somewhere; the sample as a whole holds those more often.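 Negative percent growth values reflect cell death: -40 means 40% of the cells present at the start died, and -100 means all died.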 The source made the active and inactive calls. Rule for the calls: active = growth percent below 10; inactive = the rest.

How the values were obtained:
Assay in all cases: NCI-60 one-dose screen, 48 h (100 = growth as untreated, 0 = no growth, -100 = all killed)
Details in all cases: 10 µM unless noted
NCI-H23 lung = tested on: NCI-H23 lung
NCI-H226 lung = tested on: NCI-H226 lung
NCI-H322M lung = tested on: NCI-H322M lung
HOP-62 NSCLC = tested on: HOP-62 NSCLC
NCI-H460 lung = tested on: NCI-H460 lung
HOP-92 NSCLC = tested on: HOP-92 NSCLC
NCI-H522 lung = tested on: NCI-H522 lung
A549/ATCC NSCLC = tested on: A549/ATCC NSCLC
786-0 renal = tested on: 786-0 renal
COLO 205 colon = tested on: COLO 205 colon
DU-145 prostate = tested on: DU-145 prostate
K-562 leukemia = tested on: K-562 leukemia
MALME-3M melanoma = tested on: MALME-3M melanoma
MDA-MB-231 breast = tested on: MDA-MB-231 breast
RXF 393 renal = tested on: RXF 393 renal
SF-268 CNS = tested on: SF-268 CNS
SF-295 CNS = tested on: SF-295 CNS
SF-539 CNS = tested on: SF-539 CNS
UACC-257 melanoma = tested on: UACC-257 melanoma
M14 melanoma = tested on: M14 melanoma

Measured: growth

CCOC(=O)/C(C#N)=C1/NNC(=Nc2cccnc2)S1
inactive: NCI-H23 lung 97.7% | NCI-H226 lung 96.2% | NCI-H322M lung 105% | HOP-62 NSCLC 90.8% | NCI-H460 lung 99.3% | HOP-92 NSCLC 93.9% | NCI-H522 lung 85.3% | A549/ATCC NSCLC 85.3% | 786-0 renal 98% | COLO 205 colon 103% | DU-145 prostate 105% | K-562 leukemia 99.8% | MALME-3M melanoma 105% | MDA-MB-231 breast 98.8% | RXF 393 renal 110% | SF-268 CNS 100% | SF-295 CNS 98.9% | SF-539 CNS 102% | UACC-257 melanoma 78.3% | M14 melanoma 95.9%

COc1cc2c(=O)n(CCCN(C)C)c3c4cc5c(cc4ccc3c2cc1OC)OCO5
inactive: NCI-H23 lung 58.6% | NCI-H226 lung 52.8% | NCI-H322M lung 61.6% | HOP-62 NSCLC 38% | NCI-H460 lung 18.2% | HOP-92 NSCLC 67.7% | NCI-H522 lung 53.9% | A549/ATCC NSCLC 41.8% | 786-0 renal 62.8% | COLO 205 colon 49% | DU-145 prostate 63.5% | K-562 leukemia 56.3% | MALME-3M melanoma 67.8% | MDA-MB-231 breast 67% | RXF 393 renal 45.3% | SF-268 CNS 50.4% | SF-295 CNS 42.5% | SF-539 CNS 46.2% | UACC-257 melanoma 93.1% | M14 melanoma 66.6%

NC(=NCc1ccccc1)C(N=Nc1ccccc1)C(=O)NCc1ccccc1 (stereo not given)
active: A549/ATCC NSCLC 1.29%
inactive: NCI-H23 lung 65.3% | NCI-H226 lung 109% | NCI-H322M lung 101% | HOP-62 NSCLC 92.2% | NCI-H460 lung 50.1% | HOP-92 NSCLC 99% | NCI-H522 lung 63.4% | 786-0 renal 92.4% | COLO 205 colon 79.5% | DU-145 prostate 94.4% | K-562 leukemia 25.2% | MALME-3M melanoma 133% | MDA-MB-231 breast 68.3% | RXF 393 renal 72.6% | SF-268 CNS 53.5% | SF-295 CNS 53.9% | SF-539 CNS 50.3% | UACC-257 melanoma 95.4% | M14 melanoma 82.9%

COc1cc(F)c(/C=C/c2cc(/C=C/c3cc(OC)c(OC)cc3F)on2)cc1OC
inactive: NCI-H23 lung 79.4% | NCI-H226 lung 56.8% | NCI-H322M lung 96% | HOP-62 NSCLC 107% | NCI-H460 lung 72.1% | HOP-92 NSCLC 88.4% | NCI-H522 lung 62.3% | A549/ATCC NSCLC 81.3% | 786-0 renal 87.3% | COLO 205 colon 80% | DU-145 prostate 88.2% | K-562 leukemia 63.3% | MALME-3M melanoma 69.3% | MDA-MB-231 breast 83% | RXF 393 renal 92.8% | SF-268 CNS 86.7% | SF-295 CNS 97.7% | SF-539 CNS 98% | UACC-257 melanoma 86.3% | M14 melanoma 80.9%

O=S(=O)(NCCCNc1nccc(-c2c(-c3cccc(O)c3)nc3occn23)n1)c1ccc(Cl)cc1
inactive: NCI-H23 lung 94.6% | NCI-H226 lung 108% | NCI-H322M lung 103% | HOP-62 NSCLC 114% | NCI-H460 lung 92.5% | HOP-92 NSCLC 96.6% | NCI-H522 lung 87.6% | A549/ATCC NSCLC 90.5% | 786-0 renal 102% | COLO 205 colon 27.7% | DU-145 prostate 95.4% | K-562 leukemia 55.6% | MALME-3M melanoma 10.7% | MDA-MB-231 breast 61.8% | RXF 393 renal 77.9% | SF-268 CNS 87.4% | SF-295 CNS 116% | SF-539 CNS 108% | UACC-257 melanoma 12.7% | M14 melanoma 24.3%

O=S(=O)(NCCNc1nccc(-c2c(-c3cccc(O)c3)nc3occn23)n1)c1ccccc1
active: MALME-3M melanoma 2.3%
inactive: NCI-H23 lung 93.5% | NCI-H226 lung 104% | NCI-H322M lung 93.7% | HOP-62 NSCLC 119% | NCI-H460 lung 80.6% | HOP-92 NSCLC 80.9% | NCI-H522 lung 77.5% | A549/ATCC NSCLC 78.9% | 786-0 renal 93.3% | COLO 205 colon 34.6% | DU-145 prostate 97.7% | K-562 leukemia 68.4% | MDA-MB-231 breast 66.5% | RXF 393 renal 90.3% | SF-268 CNS 85.3% | SF-295 CNS 96.6% | SF-539 CNS 105% | UACC-257 melanoma 17.7% | M14 melanoma 29.4%

Cc1cnc(C(=O)Nc2nc3ccc(S(=O)(=O)Nc4ccc(C5(C(F)(F)F)CC5)cc4)cc3[nH]2)cn1
inactive: NCI-H23 lung 33.9% | NCI-H226 lung 13.2% | NCI-H322M lung 33.9% | HOP-62 NSCLC 21.1% | HOP-92 NSCLC 32.8% | NCI-H522 lung 16% | A549/ATCC NSCLC 23.7% | 786-0 renal 26.2% | K-562 leukemia 10% | MALME-3M melanoma 32.2% | MDA-MB-231 breast 47.2% | SF-268 CNS 47% | SF-295 CNS 20.6% | UACC-257 melanoma 57.7%
active: NCI-H460 lung 0.982% | COLO 205 colon -1.76% | DU-145 prostate 1.12% | RXF 393 renal -17.4% | SF-539 CNS -1.85% | M14 melanoma 6.68%

COc1cccc(-c2nc3occn3c2-c2ccnc(NCCCNS(=O)(=O)c3ccc(C(F)(F)F)cc3)n2)c1
inactive: NCI-H23 lung 99.3% | NCI-H226 lung 80.5% | NCI-H322M lung 99.4% | HOP-62 NSCLC 103% | NCI-H460 lung 89.8% | HOP-92 NSCLC 104% | NCI-H522 lung 86.9% | A549/ATCC NSCLC 89.7% | 786-0 renal 86.8% | COLO 205 colon 70% | DU-145 prostate 89.2% | K-562 leukemia 69.8% | MALME-3M melanoma 95.8% | MDA-MB-231 breast 90.1% | RXF 393 renal 79.6% | SF-268 CNS 75% | SF-295 CNS 95.2% | SF-539 CNS 89.5% | UACC-257 melanoma 84.5% | M14 melanoma 85.6%
